Results on twelve molecules are retold here after PubChem BioAssay (Tox21).

Records with an inconclusive call do not appear. Entries that show only a call come without a potency. Calls of active or inactive are those of the source. The call rests on the fitted dose curve; in most records, active means well fitted curve in the direction sought with a large enough effect in the signal ratio in the repeat runs (not every such curve was filed as active); inconclusive means weak or mixed curves, or effect the other way; inactive means no such curve, though single readings can be large or run the other way; the % refers to the signal ratio. Positions of bridges follow the written chain, without caps; N, C: chain ends. Non-standard residues stand in square brackets, D forms with d. Residues, ends and D or L forms follow the SMILES beside them. *: point of attachment. X2 = CC[C@H](C)CCCCC(=O)*; Dab = NCC[C@H](N)C(=O)O

The target of the test is Estrogen receptor (Homo sapiens) (UniProt P03372). Nature of the test: qHTS assay to identify small molecule antagonists of the estrogen receptor alpha (ER-alpha) signaling pathway (AID 743069). The following applies: HEK293 ER-alpha-UAS-bla, beta-lactamase ratio, antagonist mode; series mostly up to 69.4 µM. Summed up: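 Reporter cells (ER-alpha-bla, HEK293 background) are conditioned overnight in stripped-serum medium (2% charcoal-stripped FBS). Compound and 17beta-estradiol exposure runs 18 hr at 37C, 5% CO2.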
Chain of Estrogen receptor (Homo sapiens) (P03372 whole entry, looked up): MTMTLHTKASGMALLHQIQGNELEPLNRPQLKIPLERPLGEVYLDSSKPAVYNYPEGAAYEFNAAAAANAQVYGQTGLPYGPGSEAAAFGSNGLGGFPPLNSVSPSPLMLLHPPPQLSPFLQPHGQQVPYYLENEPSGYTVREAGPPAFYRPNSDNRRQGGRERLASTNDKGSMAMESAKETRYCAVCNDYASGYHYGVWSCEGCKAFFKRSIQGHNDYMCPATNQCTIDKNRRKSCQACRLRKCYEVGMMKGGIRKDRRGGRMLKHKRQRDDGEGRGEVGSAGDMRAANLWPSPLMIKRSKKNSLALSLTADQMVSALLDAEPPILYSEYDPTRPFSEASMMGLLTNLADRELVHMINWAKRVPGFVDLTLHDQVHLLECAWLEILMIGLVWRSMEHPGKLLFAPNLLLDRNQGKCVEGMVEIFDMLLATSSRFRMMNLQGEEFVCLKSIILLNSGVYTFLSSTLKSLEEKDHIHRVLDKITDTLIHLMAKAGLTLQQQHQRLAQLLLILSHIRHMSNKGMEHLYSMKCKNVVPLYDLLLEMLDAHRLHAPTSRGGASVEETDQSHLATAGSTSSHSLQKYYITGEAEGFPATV
Turning to `CC1(C)[C@@H]2CC[C@@]1(C)[C@H](OC(=O)CSC#N)C2`, the Potency result was “inactive”.

For `OC[C@H]1O[C@@H](n2cnc3c2NC=NC[C@H]3O)C[C@@H]1O`, the Potency entry was “inactive”. Regarding `CCC(=O)OCC(=O)[C@@]1(OC(=O)CC)[C@@H](C)C[C@H]2[C@@H]3CCC4=CC(=O)C=C[C@]4(C)[C@@]3(Cl)[C@@H](O)C[C@@]21C`, the Potency entry is “inactive”. For `CC(C)[C@@H](C)/C=C/[C@@H](C)[C@H]1CC[C@H]2/C(=C/C=C3\C[C@@H](O)CC[C@@H]3C)CCC[C@]12C`, the Potency entry was “inactive”. `CC(=O)O[C@H]1CC[C@@]2(C)C(=CC[C@@H]3[C@@H]2CC[C@]2(C)C(c4cccnc4)=CC[C@@H]32)C1`: the Potency entry is “inactive”. `CCOC(=O)c1c[nH]c2cc(OCC(C)C)c(OCC(C)C)cc2c1=O`: the Potency entry is “inactive”.

On to `Cc1ccc(C2(O)CCN(CCCC(=O)c3ccc(F)cc3)CC2)cc1`, for which the Potency result was “inactive”. The result for `CN1c2c(nc(N)[nH]c2=O)NCC1CNc1ccc(C(=O)NC(CCC(=O)O)C(=O)O)cc1` (configuration not stated) reads “inactive”; that for `COc1ccc2cc([C@H](C)CO)ccc2c1`, “inactive”. For the molecule `COc1cc(NCCCC(C)N)c2ncccc2c1` (configuration not stated), the Potency entry was “inactive”.

For the molecule `CC1(C)N=C(N)N=C(N)N1c1ccc(Cl)cc1`, the Potency result was “inactive”. With `CC[C@H](C)CCCCC(=O)N[C@@H](CCN)C(=O)N[C@H](C(=O)N[C@@H](CCN)C(=O)N[C@H]1CCNC(=O)[C@@H]([C@H](C)O)NC(=O)[C@H](CCN)NC(=O)[C@H](CCN)NC(=O)[C@H](CC(C)C)NC(=O)[C@@H](CC(C)C)NC(=O)[C@H](CCN)NC1=O)[C@@H](C)O` (X2-[Dab]T[Dab][Dab][Dab][dL]L[Dab][Dab][dT]; lactam 4-C), the Potency entry is “inactive”.
